The nature of experiment [1]: qHTS assay to identify small molecule antagonists of the retinoid acid receptor (RAR) signaling pathway - cell viability counter screen (AID 1159551). Also: nearly all actives have a fitted effect of over 35% in size. Also: potency is read from the fitted curve at half-maximal effect. The gist of the method:
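Cytotoxicity counter screen in C3RL4 cells: 6 h compound exposure with 1 uM retinol (final), viability from cellular ATP by luminescence.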

Experiment [2] can be described thus: qHTS assay to identify small molecule antagonists of the retinoic acid receptor (RAR) signaling pathway (AID 1159552; also: nearly all actives have a fitted effect of over 50% in size; also: potency is read from the fitted curve at half-maximal effect). The gist of the method: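 Cells of the C3RL4 line were seeded, incubated overnight, then dosed with compounds in DMSO followed immediately by retinol (1 uM final). Six hours later luciferase detection reagent went in; signal was measured after 30 min at RT.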

Experiment [3] is described as follows: qHTS assay to identify small molecule agonists of the retinoic acid receptor (RAR) signaling pathway (AID 1159553). Also: potency is read from the fitted curve at half-maximal effect. The gist of the method: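 Agonist activity was scored in C3RL4 cells bearing a retinoic acid response element luciferase construct. Cells were treated with compounds for 6 hr at 37 C, and luciferase signal was measured as luminescence.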
Experiment [4] can be described thus: qHTS assay to identify small molecule antagonists of the estrogen related receptor (ERR) signaling pathway from Tox21 library - cell viability counter screen (AID 1224834). Also: nearly all actives have a fitted effect of over 30% in size. Also: potency is read from the fitted curve at half-maximal effect. Summed up:
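Cytotoxicity of test substances is gauged in the same ERR cells used for the antagonist screen, after 17.5 h of compound treatment at 37 C, by CellTiter-Fluor fluorescence measured after 30 min.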

The target of experiment [5] is Luciferin 4-monooxygenase (Photinus pyralis) (UniProt P08659). Nature of the experiment: qHTS assay to identify small molecule inhibitors of firefly luciferase (AID 1224835). Also: nearly all actives have a fitted effect of over 25% in size. Also: potency is read from the fitted curve at half-maximal effect. As to activity change, negative = inhibition: series mostly up to about 120 µM. The gist of the method:
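Biochemical qHTS: compounds run as interplate titrations against purified firefly enzyme, with D-luciferin and ATP each at its KM concentration. Light output recorded by CCD imaging.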

Experiment [6] is described as follows: qHTS assay to identify small molecule antagonists of the estrogen related receptor (ERR) signaling pathway - cell viability counter screen (AID 1224818).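 Also: series mostly up to about 46 µM; viability measured after 17.5 h of compound exposure.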 The gist of the method:
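Cells carrying the ERR pathway reporter were seeded and incubated for 6 hours before compound addition. After a 17.5-hour exposure at 37 C, live-cell protease activity was measured by CellTiter-Fluor fluorescence following 30 minutes of incubation.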

Experiment [7] in a line: qHTS assay to identify small molecule antagonists of the estrogen related receptor signaling pathway with the pleiotropic PPARgamma coactivator (PGC) cell viability counter screen (AID 1224822;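 also: series mostly up to about 46 µM; viability read after 17.5 h compound exposure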). Summed up:
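Seed PGC/ERR cells (2,000/well); incubate 6 h at 37 C/5% CO2; pin-transfer compounds in DMSO; incubate 17.5 h at 37 C; add CellTiter-Fluor; after 30 min read fluorescence.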

For experiment [8], the system named is estrogen-related receptor alpha (ERRalpha) with PGC-1alpha coactivator, human. Nature of the experiment: qHTS assay to identify small molecule antagonists of the estrogen related receptor signaling pathway with the pleiotropic PPARgamma coactivator (PGC) (AID 1224821; calls by dose curve;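 also: series mostly up to about 46 µM; lower luminescence signal means antagonism of PGC/ERR signalling; nearly all actives have a fitted effect of over 50% in size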). Summed up: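 Quantitative HTS for antagonism: PGC/ERR cells received compounds after 6 h attachment and were incubated 18 h at 37 C, with luminescence (One-Glo) as the endpoint.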

A short description of experiment [9]: qHTS assay to identify small molecule agonists of the estrogen related receptor signaling pathway with the pleiotropic PPARgamma coactivator (PGC) (AID 1224823). The gist of the method:
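Cell-based luciferase assay in the NTP-supplied PGC/ERR line, 2,000 cells/well; 18 h compound exposure at 37 C, luminescence after One-Glo.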

Data on 42 compounds can be found in PubChem BioAssay (Tox21).

Where “and” joins values, the source holds several entries; their conditions need not be identical. Equal values may be shown once. Results filed as inconclusive are left out. A number with no mark means an inactive call. Calls of active or inactive are those of the source. Unless noted, calls follow the shape of the dose curve; as a rule, active = well fitted curve in the direction sought with a large enough effect in the repeat runs; inconclusive = weak or mixed curves; inactive = no such curve, though single readings can be large; an effect the other way counts as inactive or inconclusive.
% is scaled to controls: 0 for no effect and ±100 for the full control effect.

Chain of Luciferin 4-monooxygenase (Photinus pyralis) (P08659 whole entry, looked up): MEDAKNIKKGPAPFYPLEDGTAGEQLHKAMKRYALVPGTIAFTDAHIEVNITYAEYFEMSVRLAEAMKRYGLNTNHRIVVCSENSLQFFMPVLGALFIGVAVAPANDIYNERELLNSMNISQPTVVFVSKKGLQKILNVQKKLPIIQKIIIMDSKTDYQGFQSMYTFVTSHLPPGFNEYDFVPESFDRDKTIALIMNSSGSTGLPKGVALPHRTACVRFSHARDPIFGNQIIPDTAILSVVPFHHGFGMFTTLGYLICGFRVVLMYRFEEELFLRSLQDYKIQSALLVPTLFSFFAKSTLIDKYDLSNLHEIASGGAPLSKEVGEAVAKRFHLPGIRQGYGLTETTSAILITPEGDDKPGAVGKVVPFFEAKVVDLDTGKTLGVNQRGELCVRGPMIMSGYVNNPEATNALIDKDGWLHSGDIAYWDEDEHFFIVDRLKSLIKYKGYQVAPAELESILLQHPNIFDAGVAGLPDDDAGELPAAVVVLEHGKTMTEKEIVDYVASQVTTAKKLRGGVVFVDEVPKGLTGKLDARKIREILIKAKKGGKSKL

Take `C/C=C/C=N/NC(=O)c1ccncc1`: the Potency entry in experiment [1], in experiment [2], in [3], in experiment [4] and in experiment [5] was “inactive” in each case.

`CCN(CC)CCSC(=O)C(c1ccccc1)c1ccccc1`: the Potency entry in experiment [1], in [3], in experiment [4] and in [5] was “inactive” each time. Besides, in experiment [2], the Potency was 26.6 µM (active).

For the compound `CNC(=O)c1cc(Oc2ccc(NC(=O)Nc3ccc(Cl)c(C(F)(F)F)c3)cc2)ccn1`, the Potency entry in experiment [1] and in experiment [3] was “inactive” throughout. Further, the Potency in experiment [2] is 29.8 µM (active); in experiment [4], 26.6 µM (active).

As to `OCCCCl`, the Potency result in experiment [1] and in experiment [2] was “inactive” throughout.

Take `COc1ccc2sc(C(=O)Nc3nnn[nH]3)c(OC(C)C)c2c1`: the Potency result in experiment [1] is “inactive”.

For the compound `C(=C/c1ccccc1)/c1ccccc1`, the Potency result in [1], in experiment [2], in experiment [3], in experiment [4] and in [5] was “inactive” each time.

Turning to `O=C(O)CC(=O)O`, the Potency result in experiment [1], in experiment [2], in experiment [3] and in experiment [4] was “inactive” each time.

Turning to `SCCCCCCCCS`, the Potency result in experiment [1], in experiment [2], in experiment [3], in experiment [4] and in experiment [5] was “inactive” in each case.

As for `COc1cc(C=C2CCC/C(=C\c3ccc(O)c(OC)c3)C2=O)ccc1O`, the Potency entry in experiment [1] and in experiment [2] was “inactive” each time. The figures for the Potency in experiment [3], in experiment [4] and in experiment [5] were 13.3 µM (active), 13.3 µM (active) and 30.9 µM (active), respectively.

Regarding `CCCCOc1ccc(C(=O)CCN2CCCCC2)cc1`, the Potency entry in experiment [1] was “inactive”.

As to `CCOC(=O)N1CCC(=C2c3ccc(Cl)cc3CCc3cccnc32)CC1`, the Potency result in [1], in experiment [2], in experiment [3], in experiment [6], in experiment [7] and in experiment [5] was “inactive” throughout. In experiment [4], the Potency was 24.3 µM (active) and 29.8 µM (active).

Consider `CCCCCCCCCC(=O)N(C)C`, for which the Potency result in experiment [1] and in experiment [2] was “inactive” in each case.

Take `Cc1oc(-c2ccccc2)nc1CCOc1ccc(C[C@H](Nc2ccccc2C(=O)c2ccccc2)C(=O)O)cc1`: the Potency entry in [1] and in experiment [2] was “inactive” each time.

As to `CO[C@H]1C=CO[C@@]2(C)Oc3c(C)c(O)c4c(O)c(cc(O)c4c3C2=O)NC(=O)/C(C)=C\C=C/[C@H](C)[C@H](O)[C@@H](C)[C@@H](O)[C@@H](C)[C@H](OC(C)=O)[C@@H]1C`, the Potency result in experiment [1], in [2], in [3] and in experiment [5] was “inactive” throughout. Besides, the Potency in [4] was 61.6 µM (active).

`C=C[C@](C)(O)CC[C@@H]1[C@@]2(C)CCCC(C)(C)[C@@H]2CC[C@@]1(C)O`: the Potency in [1] is 61.1 µM (active).

Turning to `Brc1ccccn1`, the Potency result in [1] and in [2] was “inactive” throughout.

As for `COc1cc(C(=O)NS(=O)(=O)c2ccccc2C)ccc1Cc1cn(C)c2ccc(NC(=O)OC3CCCC3)cc12`, the Potency result in [1], in [2], in experiment [3] and in experiment [4] was “inactive” each time.

In the case of `O=C(Oc1ccccc1)c1cccc(C(=O)Oc2ccccc2)c1`, the Potency entry in experiment [1], in experiment [2], in [6] and in [4] was “inactive” in each case. The Potency in [3] was 0.456 µM (active).

`CCCCCCCC/C=C\CCCCCCCC(=O)OCCOC(=O)CCCCCCC/C=C\CCCCCCCC`: the Potency entry in experiment [1], in experiment [2], in experiment [3] and in experiment [4] was “inactive” throughout.

`O=C(NO)c1ccccc1`: the Potency entry in experiment [1], in experiment [2], in experiment [3], in [6] and in [7] was “inactive” each time. For the same compound, the compound was called inactive in [8] and in experiment [9].

Turning to `CC1(C)C(=O)N(Br)C(=O)N1Br`, the Potency result in [1], in experiment [2], in experiment [3] and in experiment [4] was “inactive” throughout.

Take `COC(=O)CC#N`: the Potency entry in experiment [1], in [2], in experiment [3], in experiment [4] and in experiment [5] was “inactive” in each case.

On to `O=S(=O)(O)CCCN1CCOCC1`, for which the Potency result in experiment [1], in experiment [2] and in experiment [3] was “inactive” each time.

As to `ClC/C=C\CCl`, the Potency result in [1], in experiment [2], in experiment [3], in [4] and in experiment [5] was “inactive” each time.

On to `O=C1Nc2ccc(Cl)cc2[C@@](C#CC2CC2)(C(F)(F)F)O1`, for which the Potency entry in experiment [1] and in [3] was “inactive” in each case. Further, in experiment [2], the Potency was 29.8 µM (active).

Turning to `CNCC[C@H](Oc1cccc2ccccc12)c1cccs1`, the Potency entry in [1] is “inactive”. Besides, the Potency in experiment [2] is 23.7 µM (active).

Regarding `Cc1ccc(N)cc1O`, the Potency result in [1], in [2], in [6] and in experiment [7] was “inactive” in each case. Also, in experiment [3], the Potency is 12.2 µM (active).

Regarding `CCCCNc1c(C(=O)OCC)c(C)nc2c1cnn2CC`, the Potency entry in experiment [1], in experiment [2], in experiment [3], in experiment [6], in [7] and in experiment [4] was “inactive” in each case. Further, in [5], the Potency entry is “inactive”.

Regarding `CCCN(CCc1cccs1)[C@H]1CCc2c(O)cccc2C1`, in experiment [1], the Potency result is “inactive”.

As for `c1cc2c3c(c1)ccc1cccc(c13)C2`, the Potency result in experiment [1], in [2] and in [3] was “inactive” in each case.

Regarding `O=C(c1ccccc1)c1cc(Cl)ccc1O`, the Potency entry in experiment [1], in experiment [2], in experiment [3], in [4] and in experiment [5] was “inactive” throughout.

For `CC1=C(/C=C/C(C)=C/C=C/C(C)=C\C=O)C(C)(C)CCC1`, the Potency entry in experiment [1], in experiment [2] and in experiment [5] was “inactive” in each case. For the same compound, the Potency is 1.63 µM (active) in experiment [3] and 51.6 µM (active) in experiment [4].

As to `Cc1cn[nH]c1`, the Potency entry in [1], in [2], in experiment [3], in experiment [6], in [7] and in experiment [5] was “inactive” in each case.

Regarding `CCCCCCCCCCCCCOP(=O)(O)O`, the Potency entry in experiment [1], in experiment [2], in experiment [3] and in experiment [4] was “inactive” each time.

Consider `CCCCCCCCCCCC(=O)N(CC)CC`, for which the Potency result in experiment [1], in [2], in experiment [3], in experiment [4] and in experiment [5] was “inactive” throughout.

Regarding `CN1CCN(C2Cc3ccccc3Sc3ccc(Cl)cc32)CC1` (centres undefined), the outcome in [8] and in experiment [9] was inactive.

Regarding `CC(C)c1cccc(C(C)C)c1N1C(=O)c2ccc(O)cc2C1=O`, the Potency result in [7] was “inactive”.

Regarding `CN(C)c1ccc(N=NS(=O)(=O)O)cc1`, the Potency result in [7] is “inactive”.

On to `CCC(=O)CC(C)CC` (centres undefined), for which the activity change, negative = cytotoxicity in [1] is 0.29% [at 0.349 µM]. Also, the activity, negative = inhibition in experiment [2] was -2.26% [at 0.349 µM]. Besides, in [4], the viability change, negative = cytotoxic was 2.01% [at 0.349 µM]. The activity change, negative = inhibition in experiment [5] is 4.97% [at 0.435 µM].

On to `CCCCCCCCC(C)=O`, for which the Potency result in [1], in [2], in experiment [4] and in experiment [5] was “inactive” throughout.

Turning to `O=C=NCc1cccc(CN=C=O)c1`, the activity change, negative = cytotoxicity in [1] is 2.07% [at 19 µM]. The activity, negative = inhibition in [2] is 6.56% [at 19 µM]. Also, the viability change, negative = cytotoxic in experiment [4] was 0.396% [at 19 µM]. The activity change, negative = inhibition in experiment [5] is 3.61% [at 23.6 µM].

`CCCCCCCC(=O)OCC`: the Potency entry in [1], in experiment [2], in [4] and in experiment [5] was “inactive” each time.
